From the antibiotic and cytotoxicity screens of Wong et al. (2023)
Screen size: about 39,000 compounds; about 500 (1.3%) were called active. Many of the other results were omitted from the sample, so actives are more common in it than they were.

System: S. aureus RN4220
Experiment: growth inhibition call (relative growth <= 0.2)
Conditions: 50 µM

SMILES	growth inhibition call
C[C@@H]1CCCCO[C@@H](CN(C)S(=O)(=O)c2cn(C)cn2)[C@@H](C)CN([C@@H](C)CO)C(=O)c2cc(NC(=O)CCCN(C)C)ccc2O1	inactive
C[C@@H](N)c1ccc(F)cc1F	inactive
CN1CCN(c2c(F)cc3c(=O)c(C(=O)O)cn4c3c2SCC4)CC1	active
C[C@H]1CN([C@@H](C)CO)C(=O)c2cccc(NS(=O)(=O)c3cn(C)cn3)c2O[C@@H]1CN(C)Cc1ccc(C(=O)Nc2ccccc2N)cc1	inactive
COc1ccc(S(=O)(=O)Nc2cccc3c2O[C@@H](CN(C)S(=O)(=O)c2cn(C)cn2)[C@@H](C)CN([C@H](C)CO)C3=O)cc1	inactive
C[C@@H]1CN([C@H](C)CO)C(=O)c2cc(/C=C/c3ccccc3)cnc2O[C@@H]1CN(C)C(=O)C1CCOCC1	inactive
CO[C@H]1CN(C)C(=O)c2cc(NC(=O)Nc3ccccc3)ccc2OC[C@H](C)N(C(=O)CN(C)C)C[C@@H]1C	inactive
NNC(=O)[C@@H]1C(c2ccccc2)[C@H]1C(=O)NN (stereo partly drawn)	inactive
C[C@H](CO)N1C[C@H](C)[C@H](CN(C)S(=O)(=O)c2ccccc2)Oc2ccc(NS(C)(=O)=O)cc2CC1=O	inactive
C[C@@H]1CN([C@H](C)CO)C(=O)c2cccc(NS(C)(=O)=O)c2O[C@H]1CN(C)C(=O)Nc1ccc(C(F)(F)F)cc1	inactive
C[C@@H]1CCCCO[C@@H](CN(C)Cc2ccc(Cl)c(Cl)c2)[C@H](C)CN([C@H](C)CO)C(=O)c2cc(NC(=O)C3CCCCC3)ccc2O1	inactive
COC(=O)c1c(OC)cc2c(c1C)Oc1c(Cl)c(O)c(Cl)c(C)c1C(=O)O2	inactive
CCCN(C)C[C@H]1OCCCC[C@@H](C)Oc2ccc(NS(=O)(=O)c3ccc(Cl)cc3)cc2C(=O)N([C@H](C)CO)C[C@@H]1C	inactive
O=C(Nc1ccc(S(=O)(=O)OCC(F)(F)C(F)(F)C(F)(F)C(F)F)cc1)NC1(C(F)(F)F)Oc2ccccc2O1	active
C[C@@H]1CN([C@H](C)CO)C(=O)c2ccccc2-c2ccccc2CO[C@@H]1CN(C)Cc1ccccc1C(F)(F)F	inactive
Cc1ccc(CNc2ccc3c(c2)ncn3C2CCCCC2)cc1	active
C[C@H]1CN([C@@H](C)CO)C(=O)c2cccc(NC(=O)Nc3ccc(C(F)(F)F)cc3)c2O[C@@H]1CN(C)C(=O)Nc1ccc(F)cc1	inactive
O=C(Nc1cc(Cl)ccc1Cl)c1cc(Br)ccc1NS(=O)(=O)c1ccc(Cl)c([N+](=O)[O-])c1	active
CCCCCCc1ccc(O)cc1O.Nc1c2ccccc2nc2ccccc12	inactive
O=C(N[C@@H](c1ccc(-c2ccccc2)cc1)c1cnccn1)C1CCN(Cc2cccc(C(F)(F)F)c2)CC1	inactive
COCCNC(=O)c1cn(C)nc1OC	inactive
C[C@@H]1CN([C@H](C)CO)C(=O)CCCn2cc(nn2)CO[C@H]1CN(C)C(=O)Nc1ccc(C(F)(F)F)cc1	active
CC(=O)N1c2ccccc2C2=NNC(=S)N[C@]21O	inactive
C[C@H](CO)N1C[C@H](C)[C@H](CN(C)S(C)(=O)=O)Oc2ccc(NC(=O)Cn3cnnn3)cc2C1=O	inactive
COc1cccc(OC)c1C(=O)NCCCO	inactive
Cc1noc(C)c1NC(=O)N(C)C[C@H]1OCCCC[C@@H](C)Oc2ccc(NS(=O)(=O)c3ccc(F)cc3)cc2C(=O)N([C@H](C)CO)C[C@@H]1C	inactive

SMILES	growth inhibition call
C[C@@H]1CN([C@H](C)CO)C(=O)Cc2cc(NC(=O)CCN3CCOCC3)ccc2O[C@@H]1CN(C)S(=O)(=O)c1ccc(F)cc1	inactive
COc1ccc(NC(=O)N(C)C[C@@H]2OCCCC[C@@H](C)Oc3ccc(NC(=O)NC(C)C)cc3C(=O)N([C@H](C)CO)C[C@@H]2C)cc1	inactive
C[C@H]1CN([C@@H](C)CO)C(=O)Cc2cc(NS(=O)(=O)c3ccc(F)cc3)ccc2O[C@@H]1CN(C)C(=O)Nc1cccc2ccccc12	inactive
Cc1ccc(S(=O)(=O)N(C)C[C@@H]2Oc3ccc(NS(=O)(=O)c4ccc(F)cc4)cc3CC(=O)N([C@H](C)CO)C[C@@H]2C)cc1	inactive
CSc1nc(C)cc(NC(N)=O)n1	inactive
CS(=O)(=O)N1[C@@H]2c3ccc(-c4ccccc4)c(=O)n3C[C@H]1[C@H](CO)[C@H]2C(=O)NCC1CC1	inactive
CC1(C)S[C@@H]2[C@H](NC(=O)[C@H](NC(=O)N3CCNC3=O)c3ccccc3)C(=O)N2[C@H]1C(=O)O	inactive
C[C@@H]1CN([C@H](C)CO)C(=O)c2cc(NS(=O)(=O)c3cccs3)ccc2O[C@@H](C)CCCCO[C@@H]1CN(C)S(=O)(=O)c1ccc(Cl)cc1	inactive
C[C@@H]1CN([C@@H](C)CO)C(=O)c2cccc(NS(=O)(=O)c3ccc(F)cc3)c2O[C@@H]1CN(C)S(C)(=O)=O	inactive
C[C@H]1CN([C@@H](C)CO)C(=O)c2cc(C#CC3(O)CCCC3)cnc2O[C@@H]1CN(C)S(C)(=O)=O	inactive
C[C@H](CO)N1C[C@H](C)[C@H](CN(C)C(=O)CCCN(C)C)OCCCC[C@H](C)Oc2ccc(NC(=O)Nc3ccc(C(F)(F)F)cc3)cc2C1=O	inactive
CCCCOC(=O)[C@@H](N)CCC(=O)O	inactive
C[C@H](CO)N1C[C@H](C)[C@H](CN(C)C(=O)Nc2ccccc2)OCCCC[C@H](C)Oc2ccc(NS(=O)(=O)c3ccc(F)cc3)cc2C1=O	inactive
C[C@H](CO)N1C[C@H](C)[C@@H](CN(C)Cc2ccc(-c3ccccc3)cc2)Oc2c(NC(=O)c3ccncc3)cccc2C1=O	inactive
C[C@H]1CCCCO[C@H](CN(C)C)[C@@H](C)CN([C@@H](C)CO)C(=O)c2cc(NC(=O)CCCN(C)C)ccc2O1	inactive
C[C@H]1CN([C@@H](C)CO)C(=O)c2cccc(NC(=O)Nc3ccc(C(F)(F)F)cc3)c2O[C@@H]1CN(C)C(=O)Nc1ccccc1	active
C[C@@H]1CCCCO[C@H](CN(C)C(=O)Nc2ccc(C(F)(F)F)cc2)[C@@H](C)CN([C@H](C)CO)C(=O)c2cc(NS(=O)(=O)c3cn(C)cn3)ccc2O1	inactive
CS(=O)(=O)c1ccc(C(O)C(CO)NC(=O)C(Cl)Cl)cc1 (stereo not drawn)	inactive
CCCN(C)C[C@H]1OCCCC[C@H](C)Oc2ccc(NC(=O)CCC(F)(F)F)cc2C(=O)N([C@H](C)CO)C[C@@H]1C	inactive
C[C@@H]1CCCCO[C@H](CN(C)C(=O)Nc2cccc3ccccc23)[C@H](C)CN([C@@H](C)CO)C(=O)c2cc(N(C)C)ccc2O1	inactive
C[C@@H]1CN([C@H](C)CO)C(=O)Cc2cc(NC(=O)C3CCCCC3)ccc2O[C@@H]1CN(C)Cc1ccc(C(F)(F)F)cc1	inactive
O=C(C[C@H]1CC[C@H]2[C@@H](COC[C@H](O)CN2C(=O)Nc2cccc(Cl)c2)O1)NCc1ccccc1F	inactive
O=C(NC1CCCCCCC1)c1ccccc1-c1ccccc1	inactive
COCC(=O)N(C)C[C@@H]1Oc2cc(C#CCN(C)C)ccc2S(=O)(=O)N([C@H](C)CO)C[C@@H]1C	inactive
CC1COc2c(N3CCN(C)CC3)c(F)cc3c(=O)c(C(=O)O)cn1c23 (stereo not drawn)	active
COc1ccc(S(=O)(=O)N(C)C[C@@H]2Oc3ccc(NC(=O)c4ccncc4)cc3C(=O)N([C@H](C)CO)C[C@H]2C)cc1	inactive

SMILES	growth inhibition call
O=C(N[C@@H](c1ccccc1)c1ccc2ccccc2n1)C1CCN(CCOc2ccc(Cl)cc2)CC1	active
C[C@H]1CN([C@@H](C)CO)C(=O)Cc2cc(NC(=O)CCC(F)(F)F)ccc2O[C@H]1CN(C)S(=O)(=O)c1cn(C)cn1	inactive
COC(=O)CCCCCCC(=O)Nc1ccc(NC(=O)CCCC[P+](c2ccccc2)(c2ccccc2)c2ccccc2)cc1	active
COCCOC(=O)N1C(=O)[C@@]2(c3cc(C#Cc4ccc(OC)cc4)ccc31)[C@H](C(=O)N1CCN(c3ncccn3)CC1)[C@H]1C(=O)O[C@H](c3ccccc3)[C@H](c3ccccc3)N1[C@@H]2c1ccc(OCCO)cc1	inactive
COC1C(OC(N)=O)C(O)C(Oc2ccc3c([O-])c(NC(=O)c4ccc(O)c(CC=C(C)C)c4)c(=O)oc3c2C)OC1(C)C.[Na+] (stereo not drawn)	active
C[C@H]1CN([C@@H](C)CO)C(=O)c2cc(NC(=O)Cn3cnnn3)ccc2O[C@H]1CN(C)Cc1ccc(Cl)c(Cl)c1	inactive
CC(C)NC(=O)N(C)C[C@@H]1Oc2ccc(NC(=O)Cc3ccccc3)cc2CC(=O)N([C@@H](C)CO)C[C@H]1C	inactive
COCCn1c(=NN)[nH]c2ccsc2c1=O	inactive
CO[C@H]1O[C@H](COC(=O)NCCCCCC(=O)NO)[C@@H](OC(=O)Nc2ccccc2)[C@@H]2OC(=O)[C@H](Cc3cccc(Br)c3)C/C=C/C[C@@H](Cc3cccc(Br)c3)C(=O)O[C@@H]12	inactive
CCN(CC)c1ccc(N2CC=C[C@@]34O[C@@H]5C=CCCOC(=O)[C@@H]5[C@H]3C(=O)N([C@@H](C)CO)[C@@H]4C2=O)cc1	inactive
COc1ccccc1CNC(=O)C[C@H]1C[C@H]2c3cc(NC(=O)NC4CCCC4)ccc3O[C@H]2[C@H](CO)O1	inactive
COc1ccc2c3c([nH]c2c1)[C@@H](CO)N(Cc1ccc(cc1)Cl)C[C@]13CCN(CCc2ccccc2)CC1	active
O=C1NCCN1c1cccnc1	inactive
C[C@H]1N(c2cnn(C)c2)C(=O)COC12CCN(S(C)(=O)=O)CC2	inactive
C[C@H]1CN([C@@H](C)CO)S(=O)(=O)c2ccc(C#Cc3ccc(F)cc3)cc2O[C@H]1CN(C)C(=O)CN(C)C	active
C[C@H](CO)N1C[C@H](C)[C@H](CN(C)Cc2ccc(C(=O)Nc3ccccc3N)cc2)Oc2c(NC(=O)NC3CCCCC3)cccc2C1=O	inactive
O=C(NN=Cc1ccc([N+](=O)[O-])o1)c1ccc(O)cc1	inactive
O=C(O)c1cc(F)c2nc(N3[C@@H]4CC[C@H]3C[C@@H](OCc3c(-c5ccccc5OC(F)(F)F)noc3C3CC3)C4)sc2c1	active
C[C@@H]1CN([C@H](C)CO)C(=O)c2c(c3ccccc3n2C)-c2ccccc2CO[C@@H]1CN(C)C(=O)c1cc(Cl)cc(Cl)c1	inactive
Cc1cccc2c3c(ccc12)C1=C(C(=O)C3=O)C(C)CO1 (stereo not drawn)	active
Cc1ccc(S[C@]2(C(=O)NC3CC3)CC(=O)N(Cc3ccccc3C(F)(F)F)[C@@H]2c2ccc(CO)cc2I)cc1	inactive
Cc1noc(C)c1NC(=O)Nc1cccc2c1O[C@@H](CN(C)C(=O)Nc1ccc(C(F)(F)F)cc1)[C@@H](C)CN([C@H](C)CO)C2=O	inactive
COC(=O)C[C@@H]1CC[C@H]2[C@@H](COC[C@@H](O)CN2S(=O)(=O)c2ccc(F)cc2)O1	inactive
COc1ccc(S(=O)(=O)Nc2ccc3c(c2)C(=O)N([C@H](C)CO)C[C@H](C)[C@@H](CN(C)C(=O)CCC(F)(F)F)OCCCC[C@@H](C)O3)cc1	inactive
COc1ccc(NC(=O)Nc2cccc3c2O[C@H](CN(C)Cc2ccc(-c4ccccc4)cc2)[C@H](C)CN([C@H](C)CO)C3=O)cc1	inactive
Cn1c(=O)c2c(ncn2C[C@@H](O)CNc2ccc(Br)cc2)n(C)c1=O	inactive
